Measured values published in publication PMC12136788.
Where a chain is given by its changes, count along the chain named. In all, about 5,800 sequences were measured (“enrichment r”: median about 0.54, highest 2% from about 16 on). Many of the other results were omitted from the sample, so the highest values are more common in it than they were.

B1: chr12:39618871:39619093:-|CDS|ENSG00000173208|unk|total|mutant (ssRNA)
RNA: GGGAGUUCUACAGUCCGACGAUCUAUUAUGAUGUUCUCCCAAUCUGUGGCUCACUUGUAUUCCAAUCUGACCAAACCUAUUUCCGAUGUAAUGCUGACCUCCUAUACACUCAUUCAAACUGCUACAUCCAGAGGAGCAAGCCCCAACAGAGGAUUGAGCAUCA
B2: chr8:17753977:17754079:-|CDS|ENSG00000129422|unk|FALSE|bound_elsewhere (ssRNA)
RNA: GGGAGUUCUACAGUCCGACGAUCAAAAAAGCAGAAAUUCUAAUUAACAAGACACAUAAGCAGCAGUUUAAUAAACUCAUUACUAGCCAGGCUGUGCAUGUUACAACUCAUUCUAAAAAUGCUUCACACAGGGUUCCAAGAACACAACAGAGGAUUGAGCAUCA
B3: chr1:152032676:152032810:-|CDS|ENSG00000163191|unk|FALSE|unique (ssRNA)
RNA: GGGAGUUCUACAGUCCGACGAUCGGACCCUGGUGUCCUUGACCGCAUGAUGAAGAAACUGGACACCAACAGUGAUGGUCAGCUAGAUUUCUCAGAAUUUCUUAAUCUGAUUGGUGGCCUAGCUAUGGCUUGCCAUGACUCCUUCAACAGAGGAUUGAGCAUCA
B4: chr2:27041412:27041530:+|3pUTR|ENSG00000119777|msi1_unk|total|mutant (ssRNA)
RNA: GGGAGUUCUACAGUCCGACGAUCACUUCAAAAUGCCCAGCCUGCCCCAAAUGCCUCUAAGCCCCUCCCUGUCCCCUCCCUUGCCGUCCUACUUCUUCCAACUUUCCAUUCCCCAUCAUGCUGGGGGUCUUGGUCACAAGGCUCCAACAGAGGAUUGAGCAUCA
B5: chr11:49981574:49982501:-|CDS|ENSG00000221954|control|control|control (ssRNA)
RNA: GGGAGUUCUACAGUCCGACGAUCGAACAAUAGCUUGGAGGGGAGGUGUAAAGCCCUCUCCACCUGUAUUUCUCACAUCAUAGUAGUUGUCUUAUUCUUUGUGCCCUGUAUAUUUGUGUAUCUGCGCUCAGUGACCACUCUGCCCAACAGAGGAUUGAGCAUCA
B6: chr15:34980028:34980129:-|3pUTR|ENSG00000198146|msi1|total|mutant (ssRNA)
RNA: GGGAGUUCUACAGUCCGACGAUCGGUUCUGUUAUUUAAGCCUGUUCUAAGUUUGAUCAAAUGGCAAUGACCCGGUCCCGUUUCCGUUUUUAUUUUUGCAGGAGUCUAUUGCUAAAGAAUUUUAUUUUGAUGCUUGUUAAAUUUCAACAGAGGAUUGAGCAUCA
B7: chr12:39553730:39553837:-|3pUTR|ENSG00000173208|unk|FALSE|unique (ssRNA)
RNA: GGGAGUUCUACAGUCCGACGAUCGAAGUAUGUUAAGCUAAGCACAGAGAAAAAAAGGCAGCAAGACAUGUUUUAUAAGAUUUUAGCAUUAAGGAAGUAUAUGAUCUGACUUUUCAGAAGAAAAUAAACAAAUGCAUUAUGUAACAACAGAGGAUUGAGCAUCA
B8: chr11:35231809:35232301:+|3pUTR|ENSG00000026508|msi1|FALSE|unique (ssRNA)
RNA: GGGAGUUCUACAGUCCGACGAUCACAACACCAAGAAUUGAUUUUGUAGCCAACAUUCAUUCAAUACUGUUAUAUCAGAGGAGUAGGAGAGAGGAAACAUUUGACUUAUCUGGAAAAGCAAAAUGUACUUAAGAAUAAGAAUAACAACAGAGGAUUGAGCAUCA
B9: chr10:11920118:11920232:-|3pUTR|ENSG00000151461|unk|FALSE|unique (ssRNA)
RNA: GGGAGUUCUACAGUCCGACGAUCGUAGUAUAUUUAGUCGGAGAGCACAUCUGUAUGCGACAACUUGAUUACAUCUUUUUUUCUAGCUAUUUUGCAUUUUUUCUUUUACCAUGUUUCAGUUUCUGCAUGUAGAUUUAAAUAAAACAACAGAGGAUUGAGCAUCA
B10: chr7:157269180:157269282:+|3pUTR|ENSG00000009335|unk|FALSE|unique (ssRNA)
RNA: GGGAGUUCUACAGUCCGACGAUCAUUUUAGGUUGUUUUAUGUUGAAUGUUCUAUAUCUUAUUAGUUAAUUUGUAUAUUUUAUUAGUAUUUUGGAAAUAGCAUAUCUGAGACUGAAGAGAAAUUGACAAUUCACUUAUUUGUGGCAACAGAGGAUUGAGCAUCA
B11: ENSG00000070961:be:win_5801|3pUTR|ENSG00000070961|bound_else_gene|NA|bound_elsewhere_windowed (ssRNA)
RNA: GGGAGUUCUACAGUCCGACGAUCGAAAAGGGAAAUGUUUUCAGUUUUCUUUUUUAUUUUGGUUAUGCUUAAAUAUGAAUGUAAUUACCAAAAGAUUUAGAAGUGCAUGUGCUUUGGAGGAUUUGUAUUGAGCUUUUACAGUAUCAACAGAGGAUUGAGCAUCA
B12: chr15:34980028:34980129:-|3pUTR|ENSG00000198146|msi1|FALSE|unique (ssRNA)
RNA: B6 RNA with C71U, C72A, C77U, C78A, C83U, C84A
B13: ENSG00000070961:be:win_4501|3pUTR|ENSG00000070961|bound_else_gene|NA|bound_elsewhere_windowed (ssRNA)
RNA: GGGAGUUCUACAGUCCGACGAUCCCUUUUGUUCAGAAUUUAGUAGAUUGUUUAAUGCAGGACAUCAACUACAUAAUGAAAGAUGCUUGAAAUGCUUUUGUUAUUUCAGGCAAAUCAAAUUAAAUCAGACUAUCAAACUACAAGCAACAGAGGAUUGAGCAUCA
B14: chr15:83017406:83017507:-|3pUTR|ENSG00000064726|msi1|total|mutant (ssRNA)
RNA: GGGAGUUCUACAGUCCGACGAUCGGCCUAAUAAAAUGCCCAAGAAAAUAUUCAGUGCAUUUACCGAGAAGGAUAUUUUGCCGCCGUACCGUAAUGUGUUAUGCCGUACAGUUUUAAAGCUAUAAAUGGAAUUUUGUGUAAAUUCAACAGAGGAUUGAGCAUCA
B15: chr10:11920118:11920232:-|3pUTR|ENSG00000151461|unk|total|mutant (ssRNA)
RNA: B9 RNA with U25C, A26C, U34C, A35C, U83C, A84C, U129C, A130C
B16: chr15:83017406:83017507:-|3pUTR|ENSG00000064726|msi1|FALSE|unique (ssRNA)
RNA: B14 RNA with C63U, C64A, C80U, C81A, C83U, C84A, C88U, C89A, C103U, C104A
B17: ENSG00000114744:stop:overlap|stop_codon|ENSG00000114744|stop_codon|NA|stop_codon (ssRNA)
RNA: GGGAGUUCUACAGUCCGACGAUCAACAAGCAUUGGAAGAGAUGAAGACAAAUCACUGUAGGAGAGUUGUUCGCAACAUCAAGUAGUACCAGUUUUAAGGUUUUAAUUCAUUUGAAUCACUUAUGAAUUGAUGAUAUACAGCAACAACAGAGGAUUGAGCAUCA
B18: ENSG00000136451:be:win_1501|CDS_3pUTR|ENSG00000136451|bound_else_gene|NA|bound_elsewhere_windowed (ssRNA)
RNA: GGGAGUUCUACAGUCCGACGAUCGCAAUGAGACCUGUAGAGAGCAUGCCUUUCUUGCCCCAAGCUUUGCCUACAUCACCGCCUUGGUAAACAGUAUUAUAAAAUCAAAAUAUGGGUAAAAGUAAAUAUUUACCAGCAACUUAACAACAGAGGAUUGAGCAUCA
B19: chr8:41262032:41262394:-|3pUTR|ENSG00000104332|msi1|total|mutant (ssRNA)
RNA: GGGAGUUCUACAGUCCGACGAUCGGCCGUUCUGACCUGUUGCCAGCAGAUACACAGGACAUGGAUGAAAUUCCCGUUUCCUCCCGUUUCUUCCUGCCGUACUCCUCUUUCCGAUCCUAAGUCUCUUACAAAAGCUUUGAAUACCAACAGAGGAUUGAGCAUCA
B20: chr1:6522505:6522606:-|3pUTR|ENSG00000162408|msi1|FALSE|unique (ssRNA)
RNA: GGGAGUUCUACAGUCCGACGAUCCUGGGAUUACAGGCGUGAGCCACUGCGCCUGGCCUGAAGCUAUUCUUUACAAAAGCUCUUAGUUUUUGUUUGUUUGUUUGUUUUUUUCUUUUGCGACGGACUCUCUGUCGCCAAGGCUGGCAACAGAGGAUUGAGCAUCA
B21: chr12:95077336:95077437:-|3pUTR|ENSG00000180263|msi1|FALSE|unique (ssRNA)
RNA: GGGAGUUCUACAGUCCGACGAUCUCCUCAUUGACCCAUCCGCAUCUCUGUUUAUCCAAGACUUCUCUGUGAUAGCUGACCCUUAGUCUUUCUCUCCCCUAUUCCUCCAGACUAGAUCCUGUCUCCUUCCUGCAGCCCCGACACCAACAGAGGAUUGAGCAUCA
B22: chr2:121605696:121605828:-|CDS|ENSG00000074054|unk|total|mutant (ssRNA)
RNA: GGGAGUUCUACAGUCCGACGAUCGACCGACUAUUUCUCAGACAAACAGAAGUCUGCUGACCUUGAGCAUGACCAGACCAUGUCCGAUAAACUUGUGGAUGGACUUGCUACCUCUUGGGUGAACUCCCGCAAUUACAAGGUAAGCAACAGAGGAUUGAGCAUCA

Each binder was assayed against MSI1 full-length (mouse, UniProt Q61474 1-362) (assay: nsRBNS (natural sequence RNA bind-n-seq); RBNS binding buffer (assumed for nsRBNS): 25 mM Tris pH 7.5, 150 mM KCl, 3 mM MgCl2, 0.01% Triton X-100, 500 ug/ml BSA, 20 U/ml SUPERase-In, 4 C; UNK is unkempt and MSI1 is Musashi-1; names of the RNAs are library labels; protein concentration not given here; high values mean tight binding).
Sequence of MSI1 full-length (Q61474 whole entry): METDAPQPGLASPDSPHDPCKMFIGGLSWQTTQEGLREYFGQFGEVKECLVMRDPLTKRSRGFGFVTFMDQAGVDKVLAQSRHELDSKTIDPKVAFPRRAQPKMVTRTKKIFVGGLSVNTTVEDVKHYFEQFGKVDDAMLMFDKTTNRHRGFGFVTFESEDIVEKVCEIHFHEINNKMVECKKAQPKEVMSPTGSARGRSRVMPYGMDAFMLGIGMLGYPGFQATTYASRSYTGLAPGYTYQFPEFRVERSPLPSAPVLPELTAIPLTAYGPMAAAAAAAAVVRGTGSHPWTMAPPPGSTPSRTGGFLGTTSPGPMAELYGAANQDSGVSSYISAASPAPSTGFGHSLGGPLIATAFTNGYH

Binder | binding signal
B1 | 0.621 enrichment R
B2 | 2.45 enrichment R
B3 | 0.264 enrichment R
B4 | 0.832 enrichment R
B5 | 2.83 enrichment R
B6 | 0.774 enrichment R
B7 | 2.43 enrichment R
B8 | 0.807 enrichment R
B9 | 23.3 enrichment R
B10 | 12.7 enrichment R
B11 | 1.05 enrichment R
B12 | 77.2 enrichment R
B13 | 0.644 enrichment R
B14 | 0.489 enrichment R
B15 | 0.709 enrichment R
B16 | 44.9 enrichment R
B17 | 16.3 enrichment R
B18 | 0.827 enrichment R
B19 | 0.417 enrichment R
B20 | 0.372 enrichment R
B21 | 1.24 enrichment R
B22 | 0.532 enrichment R
